PubChem BioAssay (EPA / NIEHS)
Activity calls are given as the source filed them. The calls were made as follows: active = hit-call score of the fitted dose curve at least 0.9, where 1 is the maximum; inactive = score below 0.9.

What was measured:
[1] = ATG_GLI_CIS: Attagene CIS-FACTORIAL HepG2 Assay for human Zinc Finger Protein GLI1 (AID 2282945); conditions: HepG2, Attagene cis-factorial reporter mRNA, GLI element; actives raise or lower the signal
Method in brief: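 Bidirectional curve fits relative to DMSO, using reporter mRNA levels from RT-PCR plus capillary electrophoresis. Cells were HepG2 transiently carrying cis-regulated reporter constructs, harvested 24 h after dosing.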

[2] = ATG_GRE_CIS: Attagene CIS-FACTORIAL HepG2 Assay for human Glucocorticoid Response Elements (GRE) (AID 2282947); conditions: HepG2 GRE cis-reporter, Attagene multiplex mRNA; actives raise or lower the signal
Method in brief: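 Reporter transcripts read by RT-PCR with capillary electrophoresis fluorescence after a 24 h chemical exposure of HepG2 cells transiently transfected with multiple cis-element reporter units. Gain or loss fitted against DMSO.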

[3] = ATG_ISRE_CIS: Attagene CIS-FACTORIAL HepG2 Assay for human Interferon Regulatory Factor 1 (IRF1) binding to an Interferon-Stimulated Response Element (ISRE) (AID 2282948); conditions: HepG2 ISRE cis-reporter (Attagene), mRNA transcription readout; actives raise or lower the signal
Method in brief: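 Signal reflects induction or loss of ISRE-linked reporter mRNA in transiently transfected HepG2 cells after a 24 h treatment, detected by fluorescent RT-PCR fragments on capillary electrophoresis and normalised to DMSO.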

[4] = ATG_M_32_CIS: Attagene CIS-FACTORIAL HepG2 Assay for M32 Transcription Factor (Internal Marker) (AID 2282949); conditions: HepG2 Attagene cis-factorial M32 reporter, mRNA; actives raise or lower the signal;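 also: background control marker of the multiplexed CIS panel rather than a real target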
Method in brief: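 HepG2 human liver cells transiently transfected with cis-promoter-driven multiple reporter transcription units, dosed 24 h. Reporter mRNA quantified by RT-PCR, FAM-labelled primer extension, HpaI digest and capillary electrophoresis; bidirectional fit versus DMSO baseline.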

[5] = ATG_M_06_CIS: Attagene CIS-FACTORIAL HepG2 Assay for M06 Transcription Factor (Internal Marker) (AID 2282950); conditions: HepG2 Attagene CIS-FACTORIAL M06 internal marker reporter; actives raise or lower the signal
Method in brief: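 Internal background marker within multiplexed cis-reporter HepG2 system. Cells transiently transfected, dosed 24 h; reporter mRNA measured by RT-PCR, HpaI digestion and capillary electrophoresis. Bidirectional fit relative to DMSO.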

[6] = target: Hypoxia-inducible factor 1-alpha (Homo sapiens) (UniProt Q16665); experiment: ATG_HIF1a_CIS: Attagene CIS-FACTORIAL HepG2 Assay for human Hypoxia Inducible Factor 1 (HIF1A) (AID 2282951); conditions: HepG2 Attagene cis-factorial HIF1a reporter transcription; actives raise or lower the signal
Method in brief: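 After 24 h chemical exposure of reporter-transfected HepG2 cells, reporter cDNA was PCR-amplified, labelled by 6-FAM primer extension (2 min 95 C, 20 s 68 C, 10 min 72 C), HpaI-cut (2 h, 37 C) and analysed by CE.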

[7] = target: Hepatocyte nuclear factor 6 (Homo sapiens) (UniProt Q9UBC0); experiment: ATG_HNF6_CIS: Attagene CIS-FACTORIAL HepG2 Assay for human Hepatocyte Nuclear Factor 6 (HNF6) (AID 2282952); conditions: HepG2 Attagene cis-factorial HNF6 reporter transcription; actives raise or lower the signal
Method in brief: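 Activity values derive from bidirectional fitting against DMSO of reporter mRNA levels, measured by capillary electrophoresis of labelled RT-PCR products from HepG2 cells exposed 24 h.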

[8] = target: Heat shock factor protein 1 (Homo sapiens) (UniProt Q00613); experiment: ATG_HSE_CIS: Attagene CIS-FACTORIAL HepG2 Assay for human Heat Shock Transcription Factor 1 (HSE) (AID 2282953); conditions: HepG2 HSE cis-reporter, Attagene RNA transcription; actives raise or lower the signal
Method in brief: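 HepG2 cells transfected with cis-promoter reporter units sensing endogenous transcription factor activity; reporter mRNA quantified 24 h post-dose by RT-PCR and capillary electrophoresis of 6-FAM-labelled products. Bidirectional fitting against DMSO.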

[9] = ATG_MRE_CIS: Attagene CIS-FACTORIAL HepG2 Assay for human Metal Responsive Element (MRE) (AID 2282954); conditions: HepG2 MRE cis-reporter transcription, Attagene multiplex; actives raise or lower the signal
Method in brief: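 Endogenous MRE-dependent transcription read as reporter mRNA in transiently transfected human HepG2 cells at 24 h. RNA reverse-transcribed, PCR-amplified, labelled and resolved by capillary electrophoresis; gain or loss relative to DMSO.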

[10] = ATG_PBREM_CIS: Attagene CIS-FACTORIAL HepG2 Assay for human Phenobarbital-responsive Enhancer Module (PBREM) (AID 2282955); conditions: HepG2 PBREM cis-reporter, Attagene multiplexed transcription; actives raise or lower the signal
Method in brief: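 Measures endogenous factor action on a phenobarbital-responsive enhancer module. HepG2 transiently carrying cis reporters, 24 h treatment, mRNA read-out by RT-PCR plus capillary electrophoresis.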

[11] = target: Paired box protein Pax-6 (Homo sapiens) (UniProt P26367); experiment: ATG_Pax6_CIS: Attagene CIS-FACTORIAL HepG2 Assay for human Paired Box 6 (PAX6) (AID 2282956); conditions: HepG2 CIS-FACTORIAL PAX6 reporter transcription, RNA readout; actives raise or lower the signal
Method in brief: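 Values derive from bidirectional curve fitting of reporter mRNA signal relative to DMSO. HepG2 cells bearing transfected cis-regulated MRTUs were exposed for 24 h; transcripts were read by RT-PCR and capillary electrophoresis.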

[12] = ATG_PXRE_CIS: Attagene CIS-FACTORIAL HepG2 Assay for human Pregnane X Receptor Element (PXRE) (AID 2282957); conditions: HepG2 Attagene CIS-FACTORIAL PXRE reporter, mRNA; actives raise or lower the signal
Method in brief: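 Fluorescent capillary electrophoresis of amplified reporter cDNA gave the signal, collected 24 h after dosing HepG2 cells that held transfected cis-element reporter constructs.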

[13] = ATG_PPRE_CIS: Attagene CIS-FACTORIAL HepG2 Assay for human Peroxisome Proliferator-activated Response Element (PPRE) (AID 2282958); conditions: HepG2 PPRE cis-element reporter, Attagene transcription factor profiling; actives raise or lower the signal
Method in brief: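 PPRE activity in HepG2: transient cis-reporter transfection, 24 h compound incubation, reporter mRNA by RT-PCR and CE fluorescence; gain/loss fitted against DMSO.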

[14] = ATG_RORE_CIS: Attagene CIS-FACTORIAL HepG2 Assay for human RAR-related Orphan Receptor Element (RORE) (AID 2282959); conditions: HepG2 Attagene cis-factorial RORE reporter, mRNA; actives raise or lower the signal
Method in brief: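 A 24-hour exposure of transfected HepG2 hepatoma cells precedes RNA isolation and reporter RT-PCR. Labeled products are digested with HpaI and resolved by capillary electrophoresis, with gain or loss of signal scored relative to DMSO.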

[15] = target: Transcription factor Sp1 (Homo sapiens) (UniProt P08047); experiment: ATG_Sp1_CIS: Attagene CIS-FACTORIAL HepG2 Assay for human Specificity Protein 1 (Sp1) (AID 2282961); conditions: HepG2 Sp1 cis-reporter transcription, actives raise or lower the signal
Method in brief: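 Liver-derived HepG2 cells, cis-element reporter library, 24 h treatment; RNA isolated, cDNA amplified with reporter-specific primers, FAM-labeled fragments sized on capillary analyzer. DMSO baseline, bidirectional curve fit.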

[16] = ATG_SREBP_CIS: Attagene CIS-FACTORIAL HepG2 Assay for human Sterol Regulatory Element Binding (SREBP) (AID 2282962); conditions: HepG2 Attagene cis-factorial SREBP reporter, mRNA; actives raise or lower the signal
Method in brief: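 Values derive from bidirectional curve fitting with DMSO as baseline. The underlying measurement is reporter mRNA from cis-element-regulated units in transiently transfected HepG2, quantified by RT-PCR and capillary electrophoresis after 24 h exposure.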

[17] = target: Signal transducer and activator of transcription 3 (Homo sapiens) (UniProt P40763); experiment: ATG_STAT3_CIS: Attagene CIS-FACTORIAL HepG2 Assay for human Signal Transducer and Activator of Transcription 3 (STAT3) (AID 2282963); conditions: HepG2, Attagene cis-factorial STAT3 reporter transcription; actives raise or lower the signal
Method in brief: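 Readout is reporter transcript quantified by RT-PCR and capillary electrophoresis, with 6-FAM primer extension and HpaI digestion. Total RNA is taken 24 h after dosing transiently transfected HepG2 carrying cis-regulated reporter units. Bidirectional fit against DMSO.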

[18] = ATG_TA_CIS: Attagene CIS-FACTORIAL HepG2 Assay for human TA Basal Promoter (AID 2282964); conditions: HepG2 Attagene CIS-factorial TA basal promoter reporter; actives raise or lower the signal
Method in brief: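 HepG2 cells transiently transfected with multiple reporter units under cis promoter elements, reporting endogenous transcription factor activity; this endpoint tracks the TA basal promoter as background control. Reporter mRNA after 24 h dosing measured by RT-PCR/capillary electrophoresis; bidirectional fits versus DMSO.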

[19] = ATG_Sox_CIS: Attagene CIS-FACTORIAL HepG2 Assay for human SRY-box transcription factor (SOX) (AID 2282960); conditions: HepG2 Attagene cis-factorial SOX reporter, mRNA; actives raise or lower the signal
Method in brief: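 HepG2, cis reporter units, 24 h exposure. Reporter mRNA: RT-PCR → FAM labelling → HpaI → CE fluorescence. Bidirectional fit vs DMSO.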

Hepatocyte nuclear factor 6 (Homo sapiens), sequence (Q9UBC0 whole entry, looked up): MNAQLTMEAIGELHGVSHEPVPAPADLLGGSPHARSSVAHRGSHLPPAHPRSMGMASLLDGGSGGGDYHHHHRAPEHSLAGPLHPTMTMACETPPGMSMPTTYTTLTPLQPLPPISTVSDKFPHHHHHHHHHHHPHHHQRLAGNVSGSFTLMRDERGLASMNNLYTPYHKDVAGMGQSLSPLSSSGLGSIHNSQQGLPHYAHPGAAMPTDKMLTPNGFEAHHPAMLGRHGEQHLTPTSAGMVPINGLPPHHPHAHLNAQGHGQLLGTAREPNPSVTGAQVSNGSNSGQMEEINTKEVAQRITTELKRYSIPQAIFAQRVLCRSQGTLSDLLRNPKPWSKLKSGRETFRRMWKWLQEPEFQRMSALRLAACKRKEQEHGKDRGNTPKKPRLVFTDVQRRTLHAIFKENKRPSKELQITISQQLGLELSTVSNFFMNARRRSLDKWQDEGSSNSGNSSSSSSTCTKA
Paired box protein Pax-6 (Homo sapiens), sequence (P26367 whole entry, looked up): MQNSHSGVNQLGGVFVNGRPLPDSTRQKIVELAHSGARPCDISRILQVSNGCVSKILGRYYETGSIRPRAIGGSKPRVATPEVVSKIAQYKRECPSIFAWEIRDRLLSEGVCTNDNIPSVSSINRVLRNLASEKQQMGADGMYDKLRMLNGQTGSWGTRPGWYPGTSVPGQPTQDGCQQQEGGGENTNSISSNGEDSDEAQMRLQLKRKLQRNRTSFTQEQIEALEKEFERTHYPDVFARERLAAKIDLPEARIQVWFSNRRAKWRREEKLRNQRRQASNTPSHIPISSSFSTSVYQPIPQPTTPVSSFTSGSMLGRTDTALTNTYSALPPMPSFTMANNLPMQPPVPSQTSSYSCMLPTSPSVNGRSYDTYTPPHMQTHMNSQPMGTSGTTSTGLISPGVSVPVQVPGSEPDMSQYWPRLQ
Transcription factor Sp1 (Homo sapiens), sequence (P08047 whole entry, looked up, the tested form may be a part): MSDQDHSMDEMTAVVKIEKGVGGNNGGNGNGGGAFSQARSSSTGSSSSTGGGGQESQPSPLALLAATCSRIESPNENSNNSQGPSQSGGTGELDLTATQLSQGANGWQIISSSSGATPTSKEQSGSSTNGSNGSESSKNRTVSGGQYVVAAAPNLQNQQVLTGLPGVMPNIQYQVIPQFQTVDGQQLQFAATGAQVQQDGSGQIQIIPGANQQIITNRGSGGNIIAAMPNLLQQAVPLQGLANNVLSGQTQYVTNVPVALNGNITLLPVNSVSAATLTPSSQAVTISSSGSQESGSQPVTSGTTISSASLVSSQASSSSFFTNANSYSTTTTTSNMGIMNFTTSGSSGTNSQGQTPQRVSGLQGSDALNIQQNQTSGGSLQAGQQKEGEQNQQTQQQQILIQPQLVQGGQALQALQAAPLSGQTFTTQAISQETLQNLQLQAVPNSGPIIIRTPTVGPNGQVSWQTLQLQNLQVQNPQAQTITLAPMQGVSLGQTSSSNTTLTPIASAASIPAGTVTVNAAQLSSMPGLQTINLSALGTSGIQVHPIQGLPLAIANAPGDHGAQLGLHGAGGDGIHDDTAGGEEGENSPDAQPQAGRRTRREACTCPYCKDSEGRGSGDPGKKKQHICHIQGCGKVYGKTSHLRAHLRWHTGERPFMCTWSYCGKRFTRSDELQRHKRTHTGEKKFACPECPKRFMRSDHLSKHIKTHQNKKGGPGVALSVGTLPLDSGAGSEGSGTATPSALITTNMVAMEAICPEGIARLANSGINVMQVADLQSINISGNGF
Hypoxia-inducible factor 1-alpha (Homo sapiens), sequence (Q16665 whole entry, looked up): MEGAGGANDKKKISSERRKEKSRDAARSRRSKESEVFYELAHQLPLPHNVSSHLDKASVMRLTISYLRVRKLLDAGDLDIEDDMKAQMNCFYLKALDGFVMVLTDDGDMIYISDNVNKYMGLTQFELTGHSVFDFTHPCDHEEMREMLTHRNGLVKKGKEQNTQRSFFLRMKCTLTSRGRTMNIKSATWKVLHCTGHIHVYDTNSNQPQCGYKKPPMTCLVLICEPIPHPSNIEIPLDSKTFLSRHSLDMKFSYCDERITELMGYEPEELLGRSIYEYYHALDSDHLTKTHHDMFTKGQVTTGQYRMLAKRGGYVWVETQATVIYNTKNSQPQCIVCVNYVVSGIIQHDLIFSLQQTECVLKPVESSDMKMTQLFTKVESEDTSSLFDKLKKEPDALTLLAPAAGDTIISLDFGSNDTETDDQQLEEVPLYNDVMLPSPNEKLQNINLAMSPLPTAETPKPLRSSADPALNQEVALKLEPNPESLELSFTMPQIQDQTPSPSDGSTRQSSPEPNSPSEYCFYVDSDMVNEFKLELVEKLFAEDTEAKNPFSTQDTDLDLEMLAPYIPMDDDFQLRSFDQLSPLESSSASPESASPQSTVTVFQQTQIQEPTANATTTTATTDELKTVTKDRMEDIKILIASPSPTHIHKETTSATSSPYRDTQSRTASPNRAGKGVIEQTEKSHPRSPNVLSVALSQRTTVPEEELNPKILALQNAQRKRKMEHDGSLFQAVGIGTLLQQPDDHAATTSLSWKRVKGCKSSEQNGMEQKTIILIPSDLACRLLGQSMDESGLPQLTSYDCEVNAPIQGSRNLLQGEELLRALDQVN
Signal transducer and activator of transcription 3 (Homo sapiens), sequence (P40763 whole entry, looked up): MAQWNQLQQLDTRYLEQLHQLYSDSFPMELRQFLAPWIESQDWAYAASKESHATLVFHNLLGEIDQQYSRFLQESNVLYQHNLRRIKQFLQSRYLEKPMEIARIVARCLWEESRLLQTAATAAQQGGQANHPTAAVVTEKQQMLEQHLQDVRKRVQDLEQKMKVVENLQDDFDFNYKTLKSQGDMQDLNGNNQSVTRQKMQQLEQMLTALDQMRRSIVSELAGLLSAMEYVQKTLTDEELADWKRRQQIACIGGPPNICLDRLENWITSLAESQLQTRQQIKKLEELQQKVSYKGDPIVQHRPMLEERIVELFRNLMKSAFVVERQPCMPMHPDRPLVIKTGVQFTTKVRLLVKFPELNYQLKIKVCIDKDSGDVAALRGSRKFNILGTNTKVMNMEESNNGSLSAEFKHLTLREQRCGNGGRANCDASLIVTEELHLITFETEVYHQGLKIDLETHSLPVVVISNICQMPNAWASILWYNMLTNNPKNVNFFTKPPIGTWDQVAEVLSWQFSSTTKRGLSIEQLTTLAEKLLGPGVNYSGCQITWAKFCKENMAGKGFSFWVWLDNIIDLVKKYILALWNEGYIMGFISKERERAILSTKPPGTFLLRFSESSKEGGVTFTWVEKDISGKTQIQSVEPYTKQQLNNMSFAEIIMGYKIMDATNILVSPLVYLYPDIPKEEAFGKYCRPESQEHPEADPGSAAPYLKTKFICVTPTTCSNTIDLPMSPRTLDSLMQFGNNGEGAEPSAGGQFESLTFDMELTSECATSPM
Heat shock factor protein 1 (Homo sapiens), sequence (Q00613 whole entry, looked up): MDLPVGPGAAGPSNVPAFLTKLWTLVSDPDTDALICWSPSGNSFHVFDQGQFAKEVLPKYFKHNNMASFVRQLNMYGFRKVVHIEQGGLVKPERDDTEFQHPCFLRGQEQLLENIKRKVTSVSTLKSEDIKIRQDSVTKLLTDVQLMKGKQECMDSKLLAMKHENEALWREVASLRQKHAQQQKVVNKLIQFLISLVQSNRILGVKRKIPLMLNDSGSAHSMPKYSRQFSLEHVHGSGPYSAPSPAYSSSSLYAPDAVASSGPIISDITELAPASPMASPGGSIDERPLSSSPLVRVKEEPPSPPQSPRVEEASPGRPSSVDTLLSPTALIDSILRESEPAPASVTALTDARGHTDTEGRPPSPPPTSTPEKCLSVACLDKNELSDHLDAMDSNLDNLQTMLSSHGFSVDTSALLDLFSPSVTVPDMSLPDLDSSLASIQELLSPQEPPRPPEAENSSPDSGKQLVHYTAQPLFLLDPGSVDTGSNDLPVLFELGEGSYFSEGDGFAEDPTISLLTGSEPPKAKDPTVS

SMILES | outcome [1] | outcome [2] | outcome [3] | outcome [4] | outcome [5] | outcome [6] | outcome [7] | outcome [8] | outcome [9] | outcome [10] | outcome [11] | outcome [12] | outcome [13] | outcome [14] | outcome [15] | outcome [16] | outcome [17] | outcome [18] | AC50 [12] | outcome [19]
Cc1ccc2ncccc2c1 | inactive | inactive | inactive | inactive | inactive | inactive | inactive | inactive | inactive | inactive | inactive | inactive | inactive | inactive | inactive | inactive | inactive | inactive | – | –
CC(=O)C(C)=CC1C(C)=CCCC1(C)C (stereo not given) | inactive | inactive | inactive | inactive | inactive | inactive | inactive | inactive | inactive | inactive | inactive | – | inactive | inactive | inactive | inactive | inactive | inactive | 22.9 µM (active) | –
c1cc(-c2ccncc2)ccn1 | inactive | inactive | inactive | inactive | inactive | inactive | inactive | inactive | inactive | inactive | inactive | inactive | inactive | inactive | inactive | inactive | inactive | inactive | – | inactive
